Compound activity: PubChem, NMMLSC
An excerpt weighted towards active compounds, which were near 2.5% of everything screened.
GRK2 aptamer HTS: compounds blocking aptamer binding on GRK2 – biochemical, human GRK2, bead flow cytometry, HTS, primary screen; Beta-adrenergic receptor kinase 1 (Homo sapiens), P25098; FAM-aptamer displacement from GRK2; inhibition of aptamer binding, % at 10 µM; actives 0.59% (n = 330,000); AID 488847, 2010;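 active = inhibition of aptamer binding above 40%, roughly 3 SD of noise, on plates passing a quality check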;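 note: median bead fluorescence of bound FAM aptamer so fluorescent compounds give negative values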
Target sequence (P25098 whole entry, looked up): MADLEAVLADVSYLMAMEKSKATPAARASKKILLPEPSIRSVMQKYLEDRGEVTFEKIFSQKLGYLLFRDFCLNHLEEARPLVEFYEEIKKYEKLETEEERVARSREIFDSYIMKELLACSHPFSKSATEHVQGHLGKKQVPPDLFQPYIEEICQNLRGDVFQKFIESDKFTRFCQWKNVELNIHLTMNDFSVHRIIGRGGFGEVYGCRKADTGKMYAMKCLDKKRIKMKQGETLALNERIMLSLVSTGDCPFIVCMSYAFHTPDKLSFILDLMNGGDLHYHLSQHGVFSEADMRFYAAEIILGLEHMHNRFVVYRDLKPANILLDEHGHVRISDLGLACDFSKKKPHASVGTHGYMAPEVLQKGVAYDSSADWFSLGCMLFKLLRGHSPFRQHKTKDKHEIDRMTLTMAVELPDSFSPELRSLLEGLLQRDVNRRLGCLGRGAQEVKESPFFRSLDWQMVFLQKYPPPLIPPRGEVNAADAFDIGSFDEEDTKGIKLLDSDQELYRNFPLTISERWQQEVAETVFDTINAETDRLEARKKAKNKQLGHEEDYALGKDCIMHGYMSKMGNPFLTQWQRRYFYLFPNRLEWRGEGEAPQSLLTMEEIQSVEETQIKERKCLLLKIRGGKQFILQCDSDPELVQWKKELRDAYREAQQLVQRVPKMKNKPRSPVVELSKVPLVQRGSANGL
MEKK3 PB1 HTS: modulators of MEKK3-MEK5 PB1 binding, primary screen, biochemical, wildtype MEKK3, multiplex bead flow cytometry, Alexa488-MEK5; bead-based flow cytometry, Alexa488-MEK5 binding to MEKK3; actives lie on both sides; 0 = blocked by unlabeled MEK5, 100 = vehicle; actives 1.4% (n = 290,000); AID 1529, 2009; Mitogen-activated protein kinase kinase kinase 3 (Homo sapiens), Q99759; binding response (% of control), % at 10 µM;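 active = binding response more than 3 SD above or below the average of its plate-row segment, actives on both sides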;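 note: Alexa488 bead fluorescence after subtracting the streptavidin-only scavenger bead signal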
MEKK2wt PB1 HTS: modulators of MEK5 binding to wildtype MEKK2, primary screen, biochemical, multiplex bead flow cytometry, Alexa488-MEK5; Mitogen-activated protein kinase kinase kinase 2 (Homo sapiens), Q9Y2U5; Alexa488-MEK5 binding to MEKK2 WT; actives lie on both sides; binding response (% of control), % at 10 µM; actives 1.1% (n = 290,000); in the data active = binding response below about 67% or above about 130%
MEKK2mut PB1 HTS: MEK5 binding signal on mutant MEKK2 PB1, primary screen, biochemical, multiplex bead flow cytometry, Alexa488-MEK5 | Alexa488-MEK5 binding to MEKK2 mutant | percent response, % at 10 µM | actives 0.35% (n = 290,000); in the data active = percent response above about 24%, passing the limit was not always enough
MEKK2wt confirm: modulators of MEK5 binding to wildtype MEKK2, confirmation, biochemical, single concentration, multiplex bead flow cytometry | shares compounds with MEKK3 PB1 HTS | Alexa488-MEK5 binding to MEKK2 WT; actives lie on both sides | binding response (% of control), % at 10 µM | actives 2.4% (n = 5,900) | AID 1892, 2009; in the data active = binding response below about 16% or above about 210%; inactive = in between
MEKK2mut-MEK5: mutant MEKK2 PB1-MEK5 binding signal retest – biochemical, single concentration, multiplex bead flow cytometry, confirmation. shares compounds with MEKK3 PB1 HTS. Alexa488-MEK5 binding to MEKK2 mutant. percent response, % at 10 µM. actives 2% (n = 5,900). AID 1893, 2009; in the data active = percent response mostly above about 71%, no sharp cut-off; inactive = mostly below about 38%;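 note: higher means compound restores mutant binding toward wildtype level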
MEKK3-MEK5 inh: MEKK3 wild-type PB1 binding to MEK5, inhibitors, confirmation, biochemical, bead multiplex flow cytometry, single concentration, wildtype; shares compounds with MEKK3 PB1 HTS; binding response (% of control), % at 10 µM; Alexa488-MEK5 binding to MEKK3; active compounds read low; actives 1.8% (n = 5,900);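 active = binding response below 72% of control, or above a set upper limit, though filed actives all read lower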;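 note: 100% = DMSO only wells and 0% = binding blocked by excess unlabeled MEK5; lower values mean stronger disruption of MEK5 binding to MEKK3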
An asterisk follows results filed as active; . = not tested or not shown; [ ] = remark or other dose.

SMILES	GRK2 aptamer HTS	MEKK3 PB1 HTS	MEKK2wt PB1 HTS	MEKK2mut PB1 HTS	MEKK2wt confirm	MEKK2mut-MEK5	MEKK3-MEK5 inh
Cc1cc(=O)[nH]c(SC(C(=O)O)c2ccccc2)n1 (stereo not drawn)	0.0	101.0	99.0	-1.0	.	.	.
CCOC(=O)C1CCN(S(=O)(=O)c2ccc3c(c2)CC(=O)N3C)CC1	0.0	99.0	93.0	-6.0	.	.	.
Cc1cc(C)cc(OCC(=O)Nc2nc(-c3cccnc3)cs2)c1	0.0	102.0	103.0	4.0	.	.	.
CC(NC(=O)/C=C/c1cnc2ccccc2n1)C12CC3CC(CC(C3)C1)C2 (stereo not drawn)	0.0	134.0*	102.0	0.0	97.0	0.0	104.0
CN(Cc1ccccc1)CC(O)COc1ccc(CNCCOc2cccnc2)cc1 (stereo not drawn)	0.0	105.0	133.0	13.0	.	.	.
COc1cccc(NC(=O)CN2CCN(C(=O)c3ccco3)CC2)c1	0.0	104.0	105.0	6.0	.	.	.
COc1ccc(NC(=O)N2CCCC2C(=O)NCc2ccc(C)cc2)cc1 (stereo not drawn)	0.0	73.0*[inhibitor]	114.0	62.0*	101.0	0.0	104.0
Cc1ccc(CNC(=O)Cn2ccc3ccccc3c2=O)o1	0.0	0.0*[inhibitor]	-3.0*[inhibitor]	-11.0	98.0	9.0	102.0
Cc1ccccc1OCC(=O)N/N=C/c1ccncc1	1.0	88.0	94.0	-4.0	.	.	.
CCOCCCn1c(=S)[nH]c2cc(C(=O)N3CCN(C)CC3)ccc2c1=O	0.0	70.0*[inhibitor]	80.0	-14.0	93.0	-11.0	95.0
CC(C)CCn1c(SCC(=O)Nc2ccccc2C(F)(F)F)nc2nccnc2c1=O	0.0	102.0	106.0	5.0	.	.	.
CCCCNS(=O)(=O)c1ccc2nc(SCC(N)=O)[nH]c2c1	0.0	98.0	101.0	2.0	.	.	.
CCOC(=O)c1sc(NC(=O)c2ccc(S(=O)(=O)N3CCCCC3)cc2)nc1-c1ccccc1	0.0	135.0*	105.0	1.0	99.0	-5.0	99.0
Cc1nc(NC(=O)/C=C/c2ccccc2)sc1C(=O)NCCO	0.0	139.0*	129.0	79.0*	97.0	-6.0	98.0
COc1ccc(/C=N/N=C2/NC(=O)C(CC(=O)O)S2)cc1OCc1ccccc1Cl (stereo not drawn)	1.0	146.0*	109.0	0.0	106.0	13.0	109.0
Cc1sc2ncnc(OCC(=O)N3CC(=O)Nc4ccccc43)c2c1C	0.0	42.0*[inhibitor]	46.0*[inhibitor]	-18.0	100.0	6.0	104.0
CCN(CC)CCNC(=O)c1ccc2c(=O)n(CCc3ccccc3)c(=O)[nH]c2c1	0.0	125.0*	135.0*	13.0	107.0	5.0	101.0
COc1ccc(NC(=O)CC2SC(=NCC3CCCO3)NC2=O)cc1 (stereo not drawn)	3.0	99.0	98.0	-2.0	.	.	.
CCC(=O)c1ccc(OC(=O)N2CCOCC2)cc1	4.0	93.0	97.0	-7.0	.	.	.
O=C(NCc1ccccc1)c1ccc(N2C(=O)C3CCCCC3C2=O)cc1 (stereo not drawn)	0.0	142.0*	105.0	1.0	104.0	5.0	106.0
CCCCN(C)CCNC(=O)C(=O)c1c(C)[nH]c2ccccc12	0.0	75.0*[inhibitor]	84.0	-4.0	99.0	-4.0	101.0
CCC1(C)Cc2c(sc(NC(=S)NC(=O)c3ccccc3)c2C#N)CO1 (stereo not drawn)	0.0	87.0	98.0	-1.0	.	.	.
